From PubChem BioAssay (NCATS)
Several values for one entry are separate records, joined by “and”; a condition that tells them apart may be missing. Equal entries are not always repeated. Results filed as inconclusive are left out. Activity calls are given as the source filed them. The call rests on the fitted dose curve.

Assay: Primary qHTS to identify inhibitors of SARS-CoV-2 cell entry (AID 1645846); further: nearly all actives have a fitted effect of over 45% in size
Conditions: SARS-CoV-2 pseudovirus cell entry assay, luminescence; activity change, negative = inhibition: at 57.1 µM (top of the series) unless noted; series mostly up to 57.1 µM
In short: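 Data are normalized to wells receiving SARS-CoV-2-S pseudoparticles and those given bald particles. Entry signal was luciferase luminescence in stable hACE2 Expi293F cells, 48 hr post-infection, after 1 hr compound pretreatment.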
Potency means the concentration at half of the fitted maximal effect.

| Structure (SMILES) | outcome | activity change, negative = inhibition | Potency |
| --- | --- | --- | --- |
| CNS(=O)(=O)Cc1ccc2[nH]cc(CCN(C)C)c2c1 | inactive |  |  |
| Cn1cnc([N+](=O)[O-])c1Sc1ncnc2nc[nH]c12 | inactive | -53.9% |  |
| CC[C@@H]([C@H](C)O)n1ncn(-c2ccc(N3CCN(c4ccc(OC[C@@H]5CO[C@@](Cn6cncn6)(c6ccc(F)cc6F)C5)cc4)CC3)cc2)c1=O |  | -23.1% |  |
| COc1cc(C(=O)NCc2ccc(OCCN(C)C)cc2)cc(OC)c1OC | inactive |  |  |
| COc1cc2c(c(OC)c1OC)-c1ccc(OC)c(=O)cc1[C@@H](NC(C)=O)CC2 |  | -76.4% |  |
| NNc1nncc2ccccc12 | inactive | 83.2% [at 27.1 µM] |  |
| C[C@@H](c1ncncc1F)C(O)(Cn1cncn1)c1ccc(F)cc1F (stereo partly drawn) |  | -1.38% |  |
| COc1cc([C@@H]2c3cc4c(cc3[C@H](O)[C@H]3COC(=O)[C@H]23)OCO4)cc(OC)c1OC |  | -79.7% |  |
| CN(Cc1cnc2nc(N)nc(N)c2n1)c1ccc(C(=O)N[C@@H](CCC(=O)O)C(=O)O)cc1 |  | -94.2% |  |
| CN(C)CCC=C1c2ccccc2CCc2ccccc21 |  |  | 20 µM (active) |
| N[C@@H]1CONC1=O | inactive | -2.51% |  |
| Cc1c(OCC(F)(F)F)ccnc1CS(=O)c1nc2ccccc2[nH]1 (stereo not drawn) | inactive |  |  |
| COC(=O)Nc1nc2ccc(C(=O)c3ccccc3)cc2[nH]1 |  | -67.2% and -34.4% |  |
| O[C@@H](CNC[C@H](O)[C@H]1CCc2cc(F)ccc2O1)[C@@H]1CCc2cc(F)ccc2O1 |  |  | 22.4 µM (active) |
| O=C(O)P(=O)(O)O | inactive |  |  |
| CCCNC(=O)NS(=O)(=O)c1ccc(Cl)cc1 | inactive |  |  |
| COc1cc(NCc2ccc3nc(N)nc(N)c3c2C)cc(OC)c1OC |  |  | 2.82 µM (active) |
| CN1C(CCl)Nc2cc(Cl)c(S(N)(=O)=O)cc2S1(=O)=O (stereo not drawn) | inactive |  |  |
| CN(C/C=C/C#CC(C)(C)C)Cc1cccc2ccccc12 |  | -3.95% |  |

| Structure (SMILES) | outcome | activity change, negative = inhibition | Potency |
| --- | --- | --- | --- |
| COc1ccc([C@@H]2Sc3ccccc3N(CCN(C)C)C(=O)[C@@H]2OC(C)=O)cc1 |  | -17.1% and -9.97% |  |
| C[C@@H](NCCCc1cccc(C(F)(F)F)c1)c1cccc2ccccc12 |  |  | 20 µM (active) |
| CCN(CCO)CCCC(C)Nc1ccnc2cc(Cl)ccc12 (stereo not drawn) | inactive [at 5.25 µM] | -16.5% [at 5.25 µM] |  |
| CCN(CC)C(=S)SSC(=S)N(CC)CC |  |  | 891 nM (active) and 7.94 µM (active) |
| OCCN1CCN(CCCN2c3ccccc3Sc3ccc(C(F)(F)F)cc32)CC1 | inactive |  |  |
| Nc1nc2c(ncn2COCCO)c(=O)[nH]1 |  |  | inactive |
| Cc1ccc(-c2cc(C(F)(F)F)nn2-c2ccc(S(N)(=O)=O)cc2)cc1 |  | -19.2% |  |
| CC1=NS(=O)(=O)c2cc(Cl)ccc2N1 | inactive |  |  |
| COC(=O)C1=C(C)NC(C)=C(C(=O)OC(C)C)C1c1cccc2nonc12 (stereo not drawn) | inactive |  |  |
| CCn1cc(C(=O)O)c(=O)c2cc(F)c(N3CCNCC3)cc21 | inactive | -15.8% |  |
| CN(C)CCCN1c2ccccc2CCc2ccc(Cl)cc21 |  |  | 28.2 µM (active) |
| CCN(CC)CCNC(=O)c1c(C)[nH]c(/C=C2\C(=O)Nc3ccc(F)cc32)c1C |  |  | 25.1 µM (active) |
| CCC(C)n1ncn(-c2ccc(N3CCN(c4ccc(OC[C@H]5CO[C@](Cn6cncn6)(c6ccc(Cl)cc6Cl)O5)cc4)CC3)cc2)c1=O (stereo partly drawn) |  | -4.73% [at 27.1 µM] |  |
| O=C1c2c(O)ccc(O)c2C(=O)c2c(NCCNCCO)ccc(NCCNCCO)c21 |  | -94.5% and -97.6% |  |
| CC(C)(C)NC(=O)[C@@H]1CN(Cc2cccnc2)CCN1C[C@@H](O)C[C@@H](Cc1ccccc1)C(=O)N[C@H]1c2ccccc2C[C@H]1O |  | 4.24% |  |
| CC(C)C[C@H](NC(=O)[C@H](CCc1ccccc1)NC(=O)CN1CCOCC1)C(=O)N[C@@H](Cc1ccccc1)C(=O)N[C@@H](CC(C)C)C(=O)[C@@]1(C)CO1 |  | -96% and -97.8% |  |
| NCCC(O)(P(=O)(O)O)P(=O)(O)O | inactive |  |  |
| NC1[C@H]2CN(c3nc4c(cc3F)c(=O)c(C(=O)O)cn4-c3ccc(F)cc3F)C[C@@H]12 (stereo partly drawn) | inactive |  |  |
| COc1ccccc1Oc1c(NS(=O)(=O)c2ccc(C(C)(C)C)cc2)nc(-c2ncccn2)nc1OCCO |  | -16.5% |  |
